# From PubChem BioAssay (NCI)
# Several values for one entry are separate records, joined by “and”; a condition that tells them apart may be missing. Equal values may be shown once. The panel holds about 83,000 compounds, 20% with a hit somewhere; the sample as a whole holds those more often.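 Method: cells in 96-well plates; compound added at one concentration; 48 h incubation; percent growth measured; values under 10 scored active.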 Activity calls are given as the source filed them. Starred links: 1 amine or outer side, 2 acyl side, 3 side chain; linkers in the order of their positions; H or OH if unused. Positions of bridges follow the written chain, without caps; N, C: chain ends. Non-standard residues stand in square brackets, D forms with d. Residues, ends and D or L forms follow the SMILES beside them. Chains are numbered I, II in the order given. Actinocin(9to1) = Cc1c2oc3c(C)ccc(C(=O)[*:1])c3nc-2c(C(=O)[*:2])c(N)c1=O; aThr = C[C@H](O)[C@H](N)C(=O)O; NMeV = CN[C@H](C(=O)O)C(C)C; Sar = CNCC(=O)O
# Legend:
# Assay in all cases: NCI-60 one-dose screen, 48 h (100 = growth as untreated, 0 = no growth, -100 = all killed)
# HT29 colon = tested on: HT29 colon
# SNB-75 CNS = tested on: SNB-75 CNS
# SNB-19 CNS = tested on: SNB-19 CNS
# U251 CNS = tested on: U251 CNS
# PC-3 prostate = tested on: PC-3 prostate
# SK-MEL-5 melanoma = tested on: SK-MEL-5 melanoma
# UACC-62 melanoma = tested on: UACC-62 melanoma
# LOX IMVI melanoma = tested on: LOX IMVI melanoma
# SK-MEL-2 melanoma = tested on: SK-MEL-2 melanoma
# SK-MEL-28 melanoma = tested on: SK-MEL-28 melanoma
smiles,measurement,setting,value
"Cc1c2oc3c(C)ccc(C(=O)N[C@@H]4C(=O)N[C@H](C(C)C)C(=O)N5CCC[C@H]5C(=O)N(C)CC(=O)N(C)[C@@H](C(C)C)C(=O)O[C@H]4C)c3nc-2c(C(=O)N[C@@H]2C(=O)N[C@H](C(C)C)C(=O)N3CCC[C@H]3C(=O)N(C)CC(=O)N(C)[C@@H](C(C)C)C(=O)O[C@H]2C)c(N)c1=O (I: [aThr][dV]P[Sar][NMeV] / II: [aThr][dV]P[Sar][NMeV]; ester I:1-I:C, II:1-II:C; linker I:N-II:N via Actinocin(9to1))",growth,HT29 colon; 0.0025 µM,29.4% (inactive)
same,growth,HT29 colon; 10 µM,-24.1% (active)
same,growth,SNB-75 CNS; 0.0025 µM,39.6% (inactive)
same,growth,SNB-75 CNS; 10 µM,-73.6% (active)
same,growth,SNB-19 CNS; 0.0025 µM,38.2% (inactive)
same,growth,SNB-19 CNS; 10 µM,-0.258% (active)
same,growth,U251 CNS; 0.0025 µM,22.1% (inactive)
same,growth,U251 CNS; 10 µM,6.96% (active)
same,growth,PC-3 prostate; 0.0025 µM,42.8% (inactive)
same,growth,PC-3 prostate; 10 µM,0.295% (active)
same,growth,SK-MEL-5 melanoma; 0.0025 µM,30.8% (inactive)
same,growth,SK-MEL-5 melanoma; 10 µM,-94.8% (active)
same,growth,UACC-62 melanoma; 0.0025 µM,36.5% (inactive)
same,growth,UACC-62 melanoma; 10 µM,-74.5% (active)
same,growth,LOX IMVI melanoma; 0.0025 µM,24.3% (inactive)
same,growth,LOX IMVI melanoma; 10 µM,9.98% (active)
same,growth,SK-MEL-2 melanoma; 0.0025 µM,75.4% (inactive)
same,growth,SK-MEL-2 melanoma; 10 µM,-53.1% (active)
BrC/C=C/C[P+](c1ccccc1)(c1ccccc1)c1ccccc1,growth,HT29 colon; 10 µM,60% (inactive)
same,growth,SNB-19 CNS; 10 µM,46.6% (inactive)
same,growth,U251 CNS; 10 µM,18.2% (inactive)
same,growth,PC-3 prostate; 10 µM,22.4% (inactive)
same,growth,SK-MEL-5 melanoma; 10 µM,53.9% (inactive)
same,growth,UACC-62 melanoma; 10 µM,52.8% (inactive)
same,growth,LOX IMVI melanoma; 10 µM,2.3% (active)
same,growth,SK-MEL-28 melanoma; 10 µM,53.2% (inactive)
same,growth,SK-MEL-2 melanoma; 10 µM,78.7% (inactive)
O=c1[nH]cc(F)c(=O)[nH]1,growth,HT29 colon; 10 µM,43.6% (inactive) and 42.6% (inactive)
same,growth,HT29 colon; 25 µM,27.1% (inactive)
same,growth,HT29 colon; 50 µM,31.4% (inactive)
same,growth,SNB-75 CNS; 10 µM,73.5% (inactive) and 90.2% (inactive)
same,growth,SNB-75 CNS; 25 µM,65.9% (inactive)
same,growth,SNB-75 CNS; 50 µM,63.8% (inactive)
same,growth,SNB-19 CNS; 10 µM,75.7% (inactive) and 83.3% (inactive)
same,growth,SNB-19 CNS; 25 µM,65.9% (inactive)
same,growth,SNB-19 CNS; 50 µM,66.7% (inactive)
same,growth,U251 CNS; 10 µM,74.7% (inactive) and 78.7% (inactive)
same,growth,U251 CNS; 25 µM,50.3% (inactive)
same,growth,U251 CNS; 50 µM,61.1% (inactive)
same,growth,PC-3 prostate; 10 µM,73.6% (inactive) and 75.1% (inactive)
same,growth,PC-3 prostate; 25 µM,58.2% (inactive)
same,growth,PC-3 prostate; 50 µM,64.8% (inactive)
same,growth,SK-MEL-5 melanoma; 10 µM,45.5% (inactive) and -28.2% (active)
same,growth,SK-MEL-5 melanoma; 25 µM,33.7% (inactive)
same,growth,SK-MEL-5 melanoma; 50 µM,59.5% (inactive)
same,growth,UACC-62 melanoma; 10 µM,51.9% (inactive) and 48.4% (inactive)
same,growth,UACC-62 melanoma; 25 µM,39.7% (inactive)
same,growth,UACC-62 melanoma; 50 µM,54% (inactive)
same,growth,LOX IMVI melanoma; 10 µM,41.7% (inactive) and 51% (inactive)
same,growth,LOX IMVI melanoma; 25 µM,30.4% (inactive)
same,growth,LOX IMVI melanoma; 50 µM,35.7% (inactive)
same,growth,SK-MEL-28 melanoma; 10 µM,62.2% (inactive)
same,growth,SK-MEL-28 melanoma; 50 µM,50.9% (inactive)
same,growth,SK-MEL-2 melanoma; 10 µM,71.4% (inactive) and 106% (inactive)
same,growth,SK-MEL-2 melanoma; 25 µM,95.5% (inactive)
same,growth,SK-MEL-2 melanoma; 50 µM,73% (inactive)
Cc1ccc2nc(N/N=C/c3ccc(C)s3)cc(C)c2c1,growth,UACC-62 melanoma; 100 µM,-99.1% (active) and -100% (active)
S=c1[nH]nc(Cc2ccccc2)c(=S)[nH]1,growth,HT29 colon; 10 µM,97.4% (inactive)
same,growth,SNB-75 CNS; 10 µM,92.8% (inactive)
same,growth,SNB-19 CNS; 10 µM,109% (inactive)
same,growth,U251 CNS; 10 µM,100% (inactive)
same,growth,PC-3 prostate; 10 µM,89.1% (inactive)
same,growth,SK-MEL-5 melanoma; 10 µM,110% (inactive)
same,growth,UACC-62 melanoma; 10 µM,110% (inactive)
same,growth,LOX IMVI melanoma; 10 µM,94.4% (inactive)
same,growth,SK-MEL-28 melanoma; 10 µM,114% (inactive)
same,growth,SK-MEL-2 melanoma; 10 µM,104% (inactive)
CCCCCCCCCCCCCCCCCN,growth,HT29 colon; 10 µM,98.9% (inactive)
same,growth,SNB-75 CNS; 10 µM,92.6% (inactive)
same,growth,SNB-19 CNS; 10 µM,102% (inactive)
same,growth,U251 CNS; 10 µM,96.3% (inactive)
same,growth,PC-3 prostate; 10 µM,92.3% (inactive)
same,growth,SK-MEL-5 melanoma; 10 µM,103% (inactive)
same,growth,UACC-62 melanoma; 10 µM,102% (inactive)
same,growth,LOX IMVI melanoma; 10 µM,102% (inactive)
same,growth,SK-MEL-28 melanoma; 10 µM,101% (inactive)
same,growth,SK-MEL-2 melanoma; 10 µM,110% (inactive)
CSc1ccc2c(c1)C(N1CCN(C)CC1)Cc1ccccc1S2 (stereo unspecified),growth,HT29 colon; 10 µM,-15.9% (active)
same,growth,SNB-75 CNS; 10 µM,0.687% (active)
same,growth,SNB-19 CNS; 10 µM,54.7% (inactive)
same,growth,U251 CNS; 10 µM,33.3% (inactive)
same,growth,PC-3 prostate; 10 µM,26.5% (inactive)
same,growth,SK-MEL-5 melanoma; 10 µM,-86.6% (active)
same,growth,UACC-62 melanoma; 10 µM,-69.5% (active)
same,growth,LOX IMVI melanoma; 10 µM,-5.64% (active)
same,growth,SK-MEL-28 melanoma; 10 µM,-63.8% (active)
